# Reference: PubChem BioAssay (EPA / NIEHS)
# “And” between values parts separate entries of the source, which are not always exact repeats. Identical values can stand only once. Records with an inconclusive call do not appear. The source made the active and inactive calls. How the source made its calls, unless noted: active means hit-call score of the fitted dose curve at least 0.9, where 1 is the maximum; inconclusive means response in the unintended direction; inactive means score below 0.9.
# Test: CCTE_Padilla_ZF_144hpf_TERATOSCORE: (Legacy) CCTE's 144 Hour Post-fertilization zebrafish Assay Teratoscore, Padilla Lab (AID 2283679; active means hit-call score of the fitted dose curve at least 0.9, where 1 is the maximum; inactive means score below 0.9;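 on AC50: teratogenicity score from eye scoring of death hatching and malformations at 144 hpf; higher score means more developmental defects relative to DMSO baseline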)
# Source text: CCTE_Padilla_ZF_144hpf is a whole embryo, multiplexed assay. Zebrafish embryos were exposed to chemicals starting 6 hr post-fertilization for 5 days in 96-well plates. Developing larvae were examined microscopically daily for malformation and mortality.CCTE_Padilla_ZF_144hpf_TERATOSCORE is one of one assay component(s) measured or calculated from the CCTE_Padilla_ZF_144hpf assay. It is designed to make measurements of developmental malformations and mortality as detected with brightfield microscopy.Data from the assay component CCTE_Padilla_ZF_144hpf_TERATOSCORE was analyzed into 1 assay endpoint. This assay endpoint, CCTE_Padilla_ZF_144hpf_TERATOSCORE, was analyzed in the positive analysis fitting direction relative to DMSO as the negative control and baseline of activity. Using a type of morphological reporter, gain-of-signal activity can be used to understand changes in developmental defect as they relate to the whole embryo. To generalize the intended target to other relatable targets, this assay endpoint is annotated to the malformation intended target family, where the subfamily is total.
# Zebrafish husbandry: Wild type adult zebrafish (Danio rerio; undefined outbred stock obtained from Aquatic Research Organisms, Hampton, NH, 03842) were housed in an AAALAC-approved animal facility at 28C with a 14:10 h light: dark cycle (lights on at 08:30 h). Adult fish (2-3 females per male; density = 15-20 adults per tank) were kept in one of several 9-liter (L) flow-through colony tanks (Aquaneering Inc., San Diego, CA). All adults in a colony tank were placed in a 2 L (static) breeding tank (Aquatic Habitats, Apopka, FL) one hour prior to light onset. Typically, adults from two to three colony tanks were mated on the same day. Two hours after light onset the adults were returned to the colony tank. All embryos were gathered from each breeder tank, pooled, and placed in a 28C water bath for 2 h, followed by two washes with 0.06% bleach (v/v) in 10% Hanks' Balanced Salt Solution (13.7 mM NaCl 0.54 mM KCl, 25 uM Na2HPO4, 130 uM CaCl2 100 um MgSO4 and 420 um NaHCO3,), hereafter referred to as Hanks' solution, for 5 min in order to remove any residual bacteria or fungi. Immediately following washing, the embryos were examined, and healthy embryos were separated from dead or unfertilized eggs and moved into fresh Hanks'. Single Concentration Study: The chemicals were arrayed on a 96-well stock plate, 80 chemicals per plate, 20 mM concentration of each, with 16 DMSO (vehicle) controls. The embryos were exposed to the chemicals (80 Mfinal concentration, renewed daily) by immersion from 0 dpf until 5 dpf. Eighty micromolar was chosen as the highest concentration for two reasons (1) because the stock solutions were prepared at 20 mM in 100% DMSO. On 6 dpf, each embryo/larva was assessed for viability, hatching status and malformations. There were 4 embryos per concentration per chemical (each embryo on a separate microtiter plate). […] Chemical exposures: Zebrafish embryos were exposed in 96-well plates. Briefly, on day 0, approximately 6-8 h after fertilization, zebrafish embryos (with chorions) were placed 1 embryo per well in Millipore Multiscreen Nylon mesh plates (catalog number MANMN4050, Millipore Corp, Bedford, MA) and exposed to nominal concentrations of the chemicals. In each well, 1 ul of the chemical in DMSO from the stock plate was diluted with 250 ul of 10% Hanks' solution; the final DMSO concentration was 0.4% (v/v) in all wells; vehicle controls receives DMSO only. Each plate was sealed with a non-adhesive material (Type A, BioRad, Hercules, CA), covered with a lid, and wrapped in Parafilm to minimize evaporation. All embryos and larvae were kept in a 26C incubator with a 14:10 h light-dark cycle (with lights on at 08:30 h and off at 22:30 h). […]
Structure (SMILES),AC50,outcome
O=C(CCCN1CCC(O)(c2ccc(Cl)cc2)CC1)c1ccc(F)cc1,0.664 µM (active),–
CS(=O)(=O)c1ccc([C@@H](CC2CCCC2)C(=O)Nc2cnccn2)cc1Cl,58.6 µM (active),–
CCCCc1oc2ccccc2c1C(=O)c1cc(I)c(OCCN(CC)CC)c(I)c1,7.89 µM (active),–
CCCCCCCCCCCCOS(=O)(=O)O,–,inactive
O=C(c1ccccc1)c1ccccc1,15.1 µM (active),–
CCCCC=O,105 µM (active),–
N=C(N)c1ccc(OCCCCCOc2ccc(C(=N)N)cc2)cc1,41.4 µM (active),–
CC(C)c1c(C(=O)Nc2ccccc2)c(-c2ccccc2)c(-c2ccc(F)cc2)n1CC[C@@H](O)C[C@@H](O)CC(=O)O,2.65 µM (active) and 3.07 µM (active),–
Cc1[nH]nc2c1N=C(c1ccccc1Cl)c1cc([N+](=O)[O-])ccc1N2,1.32 µM (active),–

# Test: STM_H9_OrnithineISnorm_perc: Stemina devTOX quickPredict H9 human embryonic stem cell (hESC)-based Assay for Ornithine (ORN) Metabolite Biomarker, Normalized (AID 2283712; active means hit-call score of the fitted dose curve at least 0.9, where 1 is the maximum; inactive means score below 0.9;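 further: ornithine released into spent medium during last day measured by mass spectrometry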)
# Outline: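 Undifferentiated pluripotent H9 hESCs were exposed to compound for 72h, with media and compound replaced every 24h. Ornithine in final 24-h conditioned media was measured by UPLC-HRMS, normalized to 13C-labeled spike-in standard and to median 0.1% DMSO control.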
Structure (SMILES),AC50,outcome
CN(Cc1cnc2nc(N)nc(N)c2n1)c1ccc(C(=O)N[C@@H](CCC(=O)O)C(=O)O)cc1,0.0773 µM (active),–
O=C(CCCN1CCC(O)(c2ccc(Cl)cc2)CC1)c1ccc(F)cc1,–,inactive
O=C1NS(=O)(=O)c2ccccc21,0.113 µM (active),–
CCCCC(CC)C(=O)O (stereo unspecified),0.134 µM (active),–
OCC(CO)(CBr)CBr,–,inactive
Cc1[nH]nc2c1N=C(c1ccccc1Cl)c1cc([N+](=O)[O-])ccc1N2,2.08 µM (active),–

# Test: STM_H9_CystineISnorm_perc: Stemina devTOX quickPredict H9 human embryonic stem cell (hESC)-based Assay for Cystine (CYSS) Metabolite Biomarker, Normalized (AID 2283713; active means hit-call score of the fitted dose curve at least 0.9, where 1 is the maximum; inactive means score below 0.9)
# Outline: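 Undifferentiated H9 hESCs were exposed to compound for 72h, with medium and compound replaced every 24h. Final-24h conditioned medium was deproteinized and analyzed by UPLC-HRMS. Cystine EIC area was normalized to spiked C13 standard and 0.1% DMSO median.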
Structure (SMILES),AC50,outcome
CN(Cc1cnc2nc(N)nc(N)c2n1)c1ccc(C(=O)N[C@@H](CCC(=O)O)C(=O)O)cc1,0.0873 µM (active),–
O=C(CCCN1CCC(O)(c2ccc(Cl)cc2)CC1)c1ccc(F)cc1,–,inactive
O=C1NS(=O)(=O)c2ccccc21,–,inactive
CCCCC(CC)C(=O)O (stereo unspecified),–,inactive
OCC(CO)(CBr)CBr,–,inactive
Cc1[nH]nc2c1N=C(c1ccccc1Cl)c1cc([N+](=O)[O-])ccc1N2,1.62 µM (active),–

# Test: STM_H9_OrnCyssISnorm_ratio: Stemina devTOX quickPredict H9 human embryonic stem cell (hESC)-based Assay for Ornithine (ORN):Cystine (CYSS) Ratio (AID 2283714)
# Outline: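 Undifferentiated H9 hESCs were exposed to compound for 72h with media and chemical replaced every 24h. Final 24-h conditioned media were deproteinized and analysed by UPLC-HRMS. ORN and CYSS peak areas were normalized to C13 internal standards and the ratio taken versus 0.1% DMSO.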
Structure (SMILES),AC50,outcome
CN(Cc1cnc2nc(N)nc(N)c2n1)c1ccc(C(=O)N[C@@H](CCC(=O)O)C(=O)O)cc1,0.0863 µM (active),–
Oc1c(Cl)cc(Cl)cc1Sc1cc(Cl)cc(Cl)c1O,–,inactive
O=C(CCCN1CCC(O)(c2ccc(Cl)cc2)CC1)c1ccc(F)cc1,–,inactive
CCCCc1oc2ccccc2c1C(=O)c1cc(I)c(OCCN(CC)CC)c(I)c1,5 µM (active),–
O=C1NS(=O)(=O)c2ccccc21,–,inactive
CCCCC(CC)C(=O)O (stereo unspecified),–,inactive
O=C(c1ccccc1)c1ccccc1,–,inactive
OCC(CO)(CBr)CBr,–,inactive
CN(C)CCOC(c1ccccc1)c1ccccc1,1.55 µM (active),–
Cc1[nH]nc2c1N=C(c1ccccc1Cl)c1cc([N+](=O)[O-])ccc1N2,1.85 µM (active),–

# Test: CEETOX_H295R_MTT_cell_viability: Viability Assessment in the CeeTox HT-H295R MTT Assay (AID 2283718; active means hit-call score of the fitted dose curve at least 0.9, where 1 is the maximum; inactive means score below 0.9;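 on AC50: curve fitted both ways so AC50 may mark viability loss or gain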)
# Outline: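 H295R cells prestimulated 48 h with 10 uM forskolin, then exposed 48 h to test chemical (0.1% DMSO final). Viability by MTT (0.5 mg/ml, 4 h, 37 C), absorbance 570/650 nm; percent change versus DMSO, bidirectional fit.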
Structure (SMILES),outcome,AC50
O=C(CCCN1CCC(O)(c2ccc(Cl)cc2)CC1)c1ccc(F)cc1,inactive,–
COc1cc([N+](=O)[O-])ccc1N,inactive,–
C[C@]12CC[C@@H]3c4ccc(O)cc4CC[C@H]3[C@@H]1C[C@@H](O)[C@@H]2O,–,91.7 µM (active)

# Test: Tanguay_ZF_120hpf_ActivityScore_legacy: (Legacy) Oregon State University Tanguay Lab 120 Hour Post-fertilization zebrafish Assay Score for Activity (AID 2283742);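 on AC50: static exposure from 6 hpf until 120 hpf at 28 °C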
# Outline: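 Tropical 5D wild-type zebrafish embryos, dechorionated with pronase at 4 hpf, were exposed singly from 6 hpf to 120 hpf statically at 28C in 0.64% DMSO. Malformations and mortality were scored as binary by brightfield, with the activity score combining 18 morphology components.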
Structure (SMILES),outcome,AC50
CN(Cc1cnc2nc(N)nc(N)c2n1)c1ccc(C(=O)N[C@@H](CCC(=O)O)C(=O)O)cc1,inactive,–
O=C(CCCN1CCC(O)(c2ccc(Cl)cc2)CC1)c1ccc(F)cc1,–,4.09 µM (active)
CS(=O)(=O)c1ccc([C@@H](CC2CCCC2)C(=O)Nc2cnccn2)cc1Cl,inactive,–
CCCCc1oc2ccccc2c1C(=O)c1cc(I)c(OCCN(CC)CC)c(I)c1,inactive,–
O=C1NS(=O)(=O)c2ccccc21,inactive,–
CCCCC(CC)C(=O)O (stereo unspecified),inactive,–
CCCCCCCCCCCCOS(=O)(=O)O,–,11 µM (active)
O=C(c1ccccc1)c1ccccc1,inactive,–
CC(=O)Nc1ccc(O)cc1,inactive,–
CCCCC=O,inactive,–
N=C(N)c1ccc(OCCCCCOc2ccc(C(=N)N)cc2)cc1,inactive,–
OCC(CO)(CBr)CBr,inactive,–
CCC(C)c1ccccc1O (stereo unspecified),inactive,–
CN(C)CCOC(c1ccccc1)c1ccccc1,–,202 µM (active)
Cc1[nH]nc2c1N=C(c1ccccc1Cl)c1cc([N+](=O)[O-])ccc1N2,inactive,–

# Test: ACEA_AR_antagonist_AUC_viability: ACEA Biosciences xCELLigence Real-Time Cell Analysis on Androgen Receptor Antagonism for Viability (AID 2283776);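 further: 22Rv1 human prostate cancer cells growing on impedance electrode plates; area under impedance growth curve at 80 h after dosing as viability; hits lower the growth signal relative to DMSO meaning cytotoxicity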
# Outline: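 Real-time electrical impedance tracks 22Rv1 proliferation after continuous compound exposure (top 100 uM final, 1:4 steps, 8 concentrations). The 80 h area-under-curve serves as the cytotoxicity readout relative to DMSO.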
Structure (SMILES),AC50,outcome
CN(Cc1cnc2nc(N)nc(N)c2n1)c1ccc(C(=O)N[C@@H](CCC(=O)O)C(=O)O)cc1,0.551 µM (active),–
O=C(CCCN1CCC(O)(c2ccc(Cl)cc2)CC1)c1ccc(F)cc1,53.7 µM (active),–
CCCCc1oc2ccccc2c1C(=O)c1cc(I)c(OCCN(CC)CC)c(I)c1,9.15 µM (active),–
Cc1cc(Cc2cc(C)cc(C(C)(C)C)c2O)c(O)c(C(C)(C)C)c1,21.4 µM (active),–
O=C1NS(=O)(=O)c2ccccc21,–,inactive
CCCCC(CC)C(=O)O (stereo unspecified),–,inactive
O=C(c1ccccc1)c1ccccc1,–,inactive
NC(=NCCCCCCN=C(N)/N=C(\N)Nc1ccc(Cl)cc1)/N=C(\N)Nc1ccc(Cl)cc1,10.6 µM (active),–
CC(=O)Nc1ccc(O)cc1,–,inactive
CCCCCCCCCCCCOC(=O)c1cc(O)c(O)c(O)c1,3.44 µM (active),–
CCCCC=O,–,inactive
CCCCCCc1ccc(N)cc1,–,inactive
N=C(N)c1ccc(OCCCCCOc2ccc(C(=N)N)cc2)cc1,17.3 µM (active),–
Cc1cc(C(C)(C)C)c(O)c(C(C)(C)C)c1,0.144 µM (active),–
OCC(CO)(CBr)CBr,–,inactive
COc1cc([N+](=O)[O-])ccc1N,–,inactive
Cc1cc(C(=C2C=CC(=Nc3ccc(S(=O)(=O)O)cc3)C=C2)c2ccc(Nc3ccc(S(=O)(=O)O)cc3)cc2)cc(S(=O)(=O)O)c1N,–,inactive
CC(C)c1c(C(=O)Nc2ccccc2)c(-c2ccccc2)c(-c2ccc(F)cc2)n1CC[C@@H](O)C[C@@H](O)CC(=O)O,4.96 µM (active),–
C[C@]12CC[C@@H]3c4ccc(O)cc4CC[C@H]3[C@@H]1C[C@@H](O)[C@@H]2O,1.16 µM (active),–
CCC(C)c1ccccc1O (stereo unspecified),–,inactive
CN(C)CCOC(c1ccccc1)c1ccccc1,–,inactive
Cc1[nH]nc2c1N=C(c1ccccc1Cl)c1cc([N+](=O)[O-])ccc1N2,2.04 µM (active),–
